The whole screen tested about 310,000 compounds, of which about 14,000 (4.5%) showed an effect of 50% or more. Effects have a minus sign here. What follows is part of a selection rich in strong results, with near analogues and random picks from the rest.
Biological target: human ether-à-go-go-related gene (hERG) potassium channel (human, UniProt Q12809)
Experiment: primary screen, population patch clamp on CHO cells stably expressing hERG; higher = less effect of the substance
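Also: peak tail current of the secondary pulse compared with the same well before compound.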

Chain of human ether-à-go-go-related gene (hERG) potassium channel (Q12809 whole entry, looked up): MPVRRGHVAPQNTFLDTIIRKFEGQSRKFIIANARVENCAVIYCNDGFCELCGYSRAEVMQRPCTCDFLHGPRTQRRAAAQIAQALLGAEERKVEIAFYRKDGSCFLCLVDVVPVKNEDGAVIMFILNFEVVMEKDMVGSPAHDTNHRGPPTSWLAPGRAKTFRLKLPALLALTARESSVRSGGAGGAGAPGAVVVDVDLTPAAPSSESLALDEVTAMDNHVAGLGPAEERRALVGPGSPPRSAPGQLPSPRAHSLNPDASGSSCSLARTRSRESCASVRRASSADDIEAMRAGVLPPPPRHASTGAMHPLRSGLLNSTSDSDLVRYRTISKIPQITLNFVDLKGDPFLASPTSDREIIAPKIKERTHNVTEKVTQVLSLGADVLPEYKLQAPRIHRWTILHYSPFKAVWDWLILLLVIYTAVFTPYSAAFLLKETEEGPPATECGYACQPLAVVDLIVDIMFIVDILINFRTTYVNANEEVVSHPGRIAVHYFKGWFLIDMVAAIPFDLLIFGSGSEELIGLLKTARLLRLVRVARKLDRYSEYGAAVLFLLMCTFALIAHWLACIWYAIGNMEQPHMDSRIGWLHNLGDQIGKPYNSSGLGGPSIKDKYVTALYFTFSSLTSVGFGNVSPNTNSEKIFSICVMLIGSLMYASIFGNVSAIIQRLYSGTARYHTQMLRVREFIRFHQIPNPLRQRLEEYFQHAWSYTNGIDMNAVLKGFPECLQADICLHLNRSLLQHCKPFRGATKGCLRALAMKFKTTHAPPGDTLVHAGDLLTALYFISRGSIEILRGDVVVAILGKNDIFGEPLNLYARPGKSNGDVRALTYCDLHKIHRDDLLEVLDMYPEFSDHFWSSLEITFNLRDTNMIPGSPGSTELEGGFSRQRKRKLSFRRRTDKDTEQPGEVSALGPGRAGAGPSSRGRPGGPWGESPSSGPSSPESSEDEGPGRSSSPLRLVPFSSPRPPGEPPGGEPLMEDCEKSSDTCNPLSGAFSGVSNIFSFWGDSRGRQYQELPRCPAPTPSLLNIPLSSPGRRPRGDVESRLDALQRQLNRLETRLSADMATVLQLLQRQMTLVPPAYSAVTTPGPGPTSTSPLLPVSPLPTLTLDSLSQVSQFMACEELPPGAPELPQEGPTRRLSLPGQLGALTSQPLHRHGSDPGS

| SMILES | hERG current change (%, negative = inhibition) at 10uM |
| --- | --- |
| O=C(NCc1ccc(Cl)cc1)C(=O)NCC1OCCN1S(=O)(=O)c1ccc2c(c1)OCCO2 (stereo not shown) | -7.02% |
| CCN(CC)CCOc1ccc2c(c1)C(=NO)c1cc(OCCN(CC)CC)ccc1-2.Cl | -16.4% |
| O=C(c1ccc(S(=O)(=O)N2CCOCC2)cc1)N1CCN(c2ccc(F)cc2)CC1 | -5.3% |
| CC(C)(C)c1ccc(C(=O)N2CCC(NC(=O)c3ccccc3)CC2)cc1 | -1.48% |
| O=C(N/N=C/c1c(Cl)cccc1Cl)c1cccc(F)c1 | 3.24% |
| CCn1c(N2CCN(C(=S)Nc3ccc(OC)cc3)CC2)nc2ccccc21 | -68.3% |
| Cc1ccc(NC(=O)CCC(=O)N2CCOCC2)nc1 | 13% |
| Cc1ccc2nc3c(c(C(=O)OC4CCOC4=O)c2c1)CCCC3 (stereo not shown) | -0.191% |
| Cc1cc(Cl)ccc1NC(=O)CSc1nnc(-c2ccncc2)n1Cc1ccco1 | -52.8% |
| Cc1cccc(N2CCN(C(=O)CCn3c(=O)[nH]c4ccsc4c3=O)CC2C)c1 (stereo not shown) | 21.5% |
| CCN(C(=O)COc1cccnc1[N+](=O)[O-])C1CCS(=O)(=O)C1 (stereo not shown) | -0.18% |
| COc1ccc(C(=O)C2CCCN(Cc3ccc(C#CCCO)cc3)C2)cc1F (stereo not shown) | -45.3% |
| Cc1ccc(S(=O)(=O)CC(=O)N(CCCN(C)C)c2nc3ccc(C)cc3s2)cc1.Cl | -43.9% |
| CCc1cccc(OCCOCCN2CCCC2)c1.O=C(O)C(=O)O | -46.1% |
| O=C(CSc1nnc(Cc2cccs2)n1Cc1ccco1)Nc1cccc(Cl)c1 | -13.9% |
| COc1cc(OC)c(CN2CCC(Cc3ccccc3)CC2)cc1Br | -70.9% |
| CCCCOc1ccc(/C=C/C2=CC(C)(C)NC(=S)N2)cc1OCC | 7.58% |
| CSc1nnc(-c2ccc(Br)s2)n1C | 1.98% |
| CCC(c1nnnn1Cc1ccc(OC)cc1)N1CCN(C(=O)c2ccco2)CC1.Cl (stereo not shown) | -55.5% |
| Cc1cc(=O)[nH]c(N/N=C/c2ccc(Br)s2)n1 | -13.9% |
| O=C1C=C(Nc2ccccc2)CC(c2ccccc2)C1 (stereo not shown) | 9.51% |
| O=C(NCCc1ccc(Cl)cc1)C1CC(=O)N(CCc2ccccc2)C1 (stereo not shown) | -62% |
| c1cnc2ccc(-c3ccc4ncccc4c3)cc2c1 | -5.61% |
| C/C(=N\NC(=O)CSc1nc(C)cc(C)n1)c1ccc2c(c1)OCCO2 | 18.3% |
| CCCCN(C)CCC(=O)Nc1ccc(C)cc1.Cl | -14.8% |
| O=C(Nc1cccc2cccnc12)c1ccc(Br)cc1Br | 21.6% |
| CCCCCCCC[n+]1cccc2c3ccccc3ccc21.[I-] | -84.3% |
| CCOC(=O)c1cc2c(ccn2C)n1CC(=O)N1CCC(Cc2ccccc2)CC1 | -24.1% |

Reference: paper PMC4336329 (PLoS ONE, 2015)
